HCMV inh: inhibitors of human cytomegalovirus | HFF cells, HCMV-luciferase reporter, 72 h; active compounds read low | activity change, negative = inhibition, % at 57.5 µM | 410,000 tested, 4.5% active; in the data active means activity change below about -60%; inconclusive means no clear call, values can overlap the other calls; inactive means above about -39%; further: on the % scale 0 is the no-effect control and ±100 the full control effect
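Screen run at 2 compound doses on HFFs infected with reporter HCMV, MOI 1 PFU/cell. Luciferase activity from cell lysates at 72 h post infection gave inhibition relative to buffer-only and Salinomycin wells.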
Shiga toxin inh: Shiga toxin inhibition; Vero cells, Shiga toxin protein synthesis inhibition reporter; inhibition, % at 38.7 µM; 290,000 tested, 9.2% active; AID 2315; in the data active means inhibition mostly above about 28%, no sharp cut-off; inactive means mostly below about 43%; further: 0% is about no effect
Pf growth 48h: P. falciparum growth inhibition at 48 hours (one generation). P. falciparum luciferase growth in erythrocytes, 48 h. Potency, µM (highest dose often 28.7 µM), for the others: top-dose activity change, negative = inhibition, actives largely listed as inhibitors. 310,000 tested, 5.9% active. AID 504832; further: potency means the concentration at half of the fitted maximal effect; on the % scale 0 is the no-effect control and ±100 the full control effect
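A one-generation exposure of luciferase-tagged malaria parasites in RPMI 1640/Albumax erythrocyte culture, 37 C and 5% CO2. Inhibition is inferred from decreased luminescence after adding detection reagent.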
CHX counter: affects cycloheximide protein synthesis inhibition readout, counter-screen. cell reporter, cycloheximide protein synthesis inhibition counterscreen. max response, %. 300,000 tested, 12% active. AID 2314; in the data active means max response mostly above about 13%, no sharp cut-off; inactive means mostly below about 14%; further: read at 38.3 µM for the half of the compounds with a filed dose; 0% is about no effect
Pf growth 96h: P. falciparum growth inhibition at 96 hours; P. falciparum luciferase reporter growth, 96 h; Potency, µM (top dose mostly 28.7 µM), without a hit: at the top dose activity change, negative = inhibition, hits mostly inhibitors; 320,000 tested, 6.9% active; AID 504834; further: potency means the concentration at half of the fitted maximal effect; on the % scale 0 is the no-effect control and ±100 the full control effect
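Two parasite generations (96 h, 37 C, 5% CO2) of compound exposure in infected erythrocytes (0.05% parasitemia, 2% hematocrit). Luciferase-reporter P. falciparum; decreased luminescence indicates inhibited growth, aimed at apicoplast-acting delayed death.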
* hit, by the source's call; ? = inconclusive; . = no result given. An excerpt weighted towards active compounds, which were near 20% of everything screened. Unless noted, the call rests on the fitted dose curve; in most records, active means well fitted inhibition curve with a large enough effect; inconclusive means small, poorly fitted or top-dose-only effect, or another doubt; inactive means no such curve, though single readings can be large or run the other way.

SMILES	HCMV inh	Shiga toxin inh	Pf growth 48h	CHX counter	Pf growth 96h
CC(=O)c1cccc(NC(=O)c2cccc(S(=O)(=O)N3CCOCC3)c2)c1	27	-5	-24%	3	13%
COc1cc(CNCCSc2nnnn2C)ccc1OCc1ccc(C)cc1	26	.	.	.	.
Cc1cccc(N(C)C(CNS(=O)(=O)c2ccccc2)c2ccccc2)c1 (stereo not given)	-11	.	.	.	.
Cc1cccc(COC[C@H](CC(C)C)N2CCN(C(=O)c3ccc(C(F)(F)F)cc3)CCC2=O)c1	-9	.	.	.	.
CCN1C(=O)/C(=C\c2nc3ccccc3c(=O)n2CC)c2ccccc21	-94*	-3	?	3	0%
N#C/C(=C/c1ccc(N2CCCCC2)cc1)c1cccc(F)c1	-8	25	35%	36*	0%
COC(=O)[C@@]12CCCN1[C@H](c1ccc(-c3ccc4c(c3)OCO4)c(OC)c1)[C@H]1C(=O)N(C)C(=O)[C@H]12	14	.	?	.	?
c1ccc(-c2noc(-c3ccccc3-c3ccccc3)n2)cc1	3	6	5%	15	.
NS(=O)(=O)c1cccc(NC(=O)COC(=O)c2ccc(S(=O)(=O)N3CCOCC3)cc2)c1	-3	.	.	.	.
COc1ccccc1OCc1ccc(C(=O)OCC2CCCO2)o1 (stereo not given)	-11	23	48%	41*	53%
COc1ccc(S[C@@H](CCN2CC[C@H](C)CCC2=O)c2ccccc2)cc1	-8	.	8.3µM*	.	?
Cc1ccc(NC(=O)c2c(NC(=O)c3ccco3)sc3c2CCC(C(C)(C)C)C3)c(C)c1 (stereo not given)	-12	.	.	.	.
O=C(NC(Cc1ccccc1)C(=O)O)c1ccco1 (stereo not given)	-27	-3	4%	-2	?
CC(=O)c1sc(NC(=O)C2CCCN2S(=O)(=O)c2ccccc2F)nc1C (stereo not given)	0	.	7%	.	2%
CCNC(=O)C1(C)CCCN(Cc2ccc(Oc3ccccc3)cc2)C1 (stereo not given)	-9	.	.	.	.
COc1ccc(N(CC(=O)NC2CCCCCC2)S(=O)(=O)c2c(C)nn(C)c2C)cc1	-15	-4	-24%	2	?
Cc1ccc2nc(-c3ccc(N4C(=O)CC(N5CCC(C(N)=O)CC5)C4=O)cc3)sc2c1 (stereo not given)	.	33	62%	26*	25%
CC(=O)Nc1ccc(NC(=O)CN(c2ccc(C(C)C)cc2)S(=O)(=O)c2ccccc2)cc1	-32	-3	?	0	?
Cc1cc(-c2ccc(C(C)C)c(S(=O)(=O)Nc3ccccn3)c2)on1	-3	24*	64%	29*	15%
c1ccc2c(c1)[nH]c1c(N3CCCC3)ncnc12	?	29	?	-1	2.6µM*
O=C(COc1ccccc1)N1CCN(CC(O)COc2ccccc2)CC1 (stereo not given)	47	32	-12%	-5	15µM*
Cc1cc(C)n2c(Br)c(CSc3nc4ccccc4s3)nc2n1	33	17	27%	34*	?
O=C(O)CC1=C(c2ccc(F)cc2)CCC1=O	-22	-7	-9%	-2	6.6µM*
CC(NC(=O)CNC(=O)c1ccco1)c1ccccc1 (stereo not given)	-2	-13	16%	-5	17%
CCOc1cc(C(=O)NC(=S)Nc2cccnc2)cc(OCC)c1OCC	-23	-10	6%	-3	-5%
SMILES	HCMV inh	Shiga toxin inh	Pf growth 48h	CHX counter	Pf growth 96h
O=C(Nc1ccccc1)OCCCc1ccccc1	-32	133*	137%	50*	12%
CCOC(=O)Cn1c(=O)c2c(nc3n2CC(C)CN3Cc2ccccc2)n(C)c1=O (stereo not given)	?	-6	-20%	-4	?
O=C(Cc1ccc(-c2ccccc2)cc1)Nc1ccccn1	27	88*	30%	40*	42%
Cc1nnsc1C(=O)Nc1ccc(Cl)cc1	?	-1	0%	-1	21%
C=CCN1C(=O)N(c2ccccc2)C(=O)C1CC(=O)Nc1ccc(OC)cc1 (stereo not given)	-9	.	7%	4	-4%
O=C1N(c2ccccc2)C(c2ccccc2)C12CCCCC2 (stereo not given)	-6	.	.	.	.
CCOC(=O)c1nnsc1Nc1ccc(C)c(C)c1	-29	59*	4%	43*	0%
COc1c(F)c(F)c(C(=O)Nc2ccccc2N2CCN(C(=O)C(C)C)CC2)c(F)c1F	52	-16	0.93µM*	5	57%
O=C(O)CCn1cc(-c2ccc(F)cc2)nc1-c1ccncc1	42	.	-19%	.	68%
COc1ccc(CNC(=O)CN2CCN(S(=O)(=O)c3c(C)c(C)cc(C)c3C)CC2)cc1OC	-11	.	.	.	.
Cc1ccc(C(=O)NCCc2csc(C)n2)cc1	63	55*	55%	27*	88%
CCS(=O)(=O)c1nc2ccccc2n1CC(=O)Nc1ccccc1C(=O)OC	1	.	.	.	.
Cc1cnc(NC(=O)C2CCC(C(C)(C)C)CC2)s1 (stereo not given)	4	33	18%	20*	?
CC(C)N(CCc1ccncc1)C(=S)Nc1cccc(Cl)c1	-27	-10	17%	11	28%
CCOC(=O)c1ccc(NC(=O)CCn2nnc3ccccc32)cc1	-8	42	-1%	12*	?
O=C(CSc1nccn1Cc1ccc(F)cc1)Nc1ccc(F)cc1F	29	-12	-6%	7	40%
O=C(Nc1nccs1)c1ncc(Cl)c(Cl)c1Cl	4	66*	-23%	42*	-16%
Cc1nc(N2CCCC2)c2c(C(=O)Nc3ccc(Br)cc3F)c(C)oc2n1	14	.	.	.	.
Cc1cc(Br)cc(C)c1NC(=O)c1sc2ncn(Cc3cccc(F)c3)c(=O)c2c1C	-33	.	.	.	.
CC1=CC(=O)C(C(C)=Nc2ccccc2Cl)C(=O)O1 (stereo not given)	0	19	-5%	-3	32%
CCN(CC)c1ccc(/C=N/Nc2ccccc2)c(O)c1	.	29	?	23*	?
Cc1ccc(NC(=O)CSc2nnc3nc(C)cc(C)n23)cc1	-14	.	.	.	.
CCN(Cc1ccccc1)S(=O)(=O)c1ccc(C(=O)N2CCN(c3nc4ccccc4s3)CC2)cc1	-66*	-7	0%	0	-6%
Cn1c(N)c(C(=O)Nc2ccc(-c3ccccc3)cc2)sc1=S	-76*	10	-30%	1	-9%
CSc1nncc(-c2ccc(F)cc2)n1	3	24	?	14*	?
Cc1ccc(S(=O)(=O)NCc2ccc(C(=O)N3CCN(c4ccccc4)CC3)cc2)cc1	36	-1	?	20	-6%
COC(=O)C1=CN(c2ccc(F)cc2)C=C(C(=O)OC)C1c1cccc(Br)c1	3	-11	12µM*	2	-14%
COc1ccccc1N1CCN(C2CCN(C(=O)c3cccc(F)c3)CC2)CC1	12	-3	-15%	-3	13µM*
Cc1cc(C2=NNC(=NC3CC3)SC2)c(C)n1-c1c(C)n(C)n(-c2ccccc2)c1=O	40	-9	-2%	1	1%
CCOC(=O)C(=O)N1CCC(C(=O)OC)CC1	17	-1	6%	4	0%

High-throughput results as filed in PubChem BioAssay.
